This passage reports Potency results from PubChem BioAssay (NCATS).

“And” between values parts separate entries of the source, which are not always exact repeats. Identical values can stand only once. Records with an inconclusive call do not appear. Some compounds were tested as several samples or in several runs, with calls that do not always agree. The source made the active and inactive calls. Calls come from the whole dose curve; as a rule, active = well fitted curve in the direction sought with a large enough effect; inconclusive = small, poorly fitted or top-dose-only effect, or another doubt; inactive = no such curve, though single readings can be large; an effect the other way counts as inactive or inconclusive.

A short description of assay [1]: P-glycoprotein substrates identified in KB-3-1 adenocarcinoma cell line, qHTS therapeutic library screen (AID 1346986). Note: nearly all actives have a fitted effect of over 60% in size.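 Note: potency is the fitted concentration of half-maximal effect; potency is for cytotoxicity meaning loss of cell viability.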 The method in brief: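 KB-3-1 parental and colchicine-selected P-gp-overexpressing KB-8-5-11 cells (colchicine omitted during assay), 500 cells/well, dosed in dose-response for 72 h at 37 °C; CellTiter-Glo luminescence. Cytotoxic: curve class -1.1 to -2.4, max response >50%, AC50 < 10 uM.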
A general note: In qHTS, concentration-response curves come from the screen itself.

Assay [2] can be described thus: P-glycoprotein substrates identified in KB-8-5-11 adenocarcinoma cell line, qHTS therapeutic library screen (AID 1346987). Note: nearly all actives have a fitted effect of over 65% in size. Note: potency is the fitted concentration of half-maximal effect. The method in brief: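 KB-8-5-11, a colchicine-selected P-gp-overexpressing KB-3-1 subline, was grown without colchicine for the assay. Cells were seeded at 500 cells/well, dosed in concentration-response and incubated 72 h at 37 degree C, 5% CO2. Viability was read by CellTiter-Glo luminescence.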

Assay [3] is described as follows: qHTS of pediatric cancer cell lines to identify multiple opportunities for drug repurposing: Primary screen for TC32 cells (AID 1347089). Note: nearly all actives have a fitted effect of over 60% in size. The method in brief:
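TC32 cells, 500-1,000/well in growth medium, compound-treated 48 h at 37 °C; viability from CellTiter-Glo luminescence. Primary screen: MIPE 11-point (0.78 nM–46 µM final), NPC 8-point (0.59 nM–46 µM final); confirmatory at 11-point dilutions.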

Assay [4] in a line: qHTS of pediatric cancer cell lines to identify multiple opportunities for drug repurposing: Primary screen for SJ-GBM2 cells (AID 1347091). Note: potency is the fitted concentration of half-maximal effect. Summed up: (§1)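 Viability measured as metabolically active cells via CellTiter-Glo luminescence following 48 hours of compound exposure, 11-point dilutions in confirmatory testing. 500-1,000 cells/well plated 5 hours before dosing; controls were DMSO and 2.3 µM bortezomib.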

A short description of assay [5]: qHTS of pediatric cancer cell lines to identify multiple opportunities for drug repurposing: Primary screen for SK-N-MC cells (AID 1347093). Note: potency is the fitted concentration of half-maximal effect. Summed up: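 Metabolically active cells were quantified by ATP-dependent luminescence (CellTiter-Glo, 15 min at room temperature) following 48 h treatment. Cells had been plated at 500-1,000 per well and settled for 5 h beforehand.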

Assay [6] in a line: qHTS of pediatric cancer cell lines to identify multiple opportunities for drug repurposing: Primary screen for NB-EBc1 cells (AID 1347095). Note: potency is the fitted concentration of half-maximal effect. Summed up:
(§2)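 CRCs from 8- or 11-point titrations (lowest final 0.59 nM NPC, 0.78 nM MIPE). Cell viability: CellTiter-Glo after 48 h incubation, 15 min room-temperature development, luminescence imaging.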

A short description of assay [7]: qHTS of pediatric cancer cell lines to identify multiple opportunities for drug repurposing: Primary screen for U-2 OS cells (AID 1347096). Note: nearly all actives have a fitted effect of over 50% in size. Note: potency is the fitted concentration of half-maximal effect. The method in brief:
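Viability after 48 h compound treatment at 37C, 500-1,000 cells/well, read as ATP luminescence with CellTiter-Glo. Primary screens used 11-point (MIPE, 0.78 nM-46 µM) or 8-point (NPC, 0.59 nM-46 µM) final concentrations; follow-up screens used 11-point dilutions.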

A short description of assay [8]: qHTS of pediatric cancer cell lines to identify multiple opportunities for drug repurposing: Primary screen for Saos-2 cells (AID 1347097). Note: nearly all actives have a fitted effect of over 40% in size. Note: potency is the fitted concentration of half-maximal effect. The method in brief: as §2
A short description of assay [9]: qHTS of pediatric cancer cell lines to identify multiple opportunities for drug repurposing: Primary screen for SK-N-SH cells (AID 1347098). Note: nearly all actives have a fitted effect of over 65% in size. Note: potency is the fitted concentration of half-maximal effect. The method in brief: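 Cells (500-1,000/well) rested 5 h, then received compounds for 48 h; metabolically active cells were measured by CellTiter-Glo luminescence. Final concentrations spanned up to 46 µM (MIPE, 11-point) or 0.59 nM-46 µM (NPC, 8-point) in primary screens, 11-point in follow-ups.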

Assay [10] is described as follows: qHTS of pediatric cancer cell lines to identify multiple opportunities for drug repurposing: Primary screen for DAOY cells (AID 1347090). Note: nearly all actives have a fitted effect of over 55% in size. Note: potency is the fitted concentration of half-maximal effect. The method in brief:
as §1

Assay [11] in a line: qHTS of pediatric cancer cell lines to identify multiple opportunities for drug repurposing: Primary screen for A673 cells (AID 1347092). Note: nearly all actives have a fitted effect of over 45% in size. Note: potency is the fitted concentration of half-maximal effect. The method in brief: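 A673 cells (500-1,000 cells/well) were treated 48 hours at 37 degrees C with compounds at 11-point (0.78 nM to 46 µM) or 8-point (0.59 nM to 46 µM) dilutions. Viability read by CellTiter-Glo luminescence; concentration-response curves fitted.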

Assay [12] is described as follows: NS1 protein of Zika virus - qHTS assay to identify small molecule inhibitors in human HEK 293 cells (AID 1347053). Note: series mostly up to about 46 µM; nearly all actives have a fitted effect of over 55% in size. Summed up:
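Following 20 h seeding, HEK 293 cells took compound, then 1 h later ZIKV MR766 (MOI = 0.5). Incubation ran 24 h at 37 C before TR-FRET detection of NS1; a drop in signal indicates inhibition.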

Assay [13] can be described thus: qHTS of pediatric cancer cell lines to identify multiple opportunities for drug repurposing: Primary screen for BT-37 cells (AID 1347094). Note: potency is the fitted concentration of half-maximal effect. Summed up: as §2

Regarding `CC(=O)NCCC(=O)N[C@@H](CCC(N)=O)C(=O)N[C@@H](CO)C(=O)N[C@@H](CCC(N)=O)C(=O)N[C@@H](CCC(N)=O)C(=O)N[C@H](C(=O)N[C@@H](Cc1ccccc1)C(=O)N[C@]1(C)CCCCCCC=CCCC[C@@](C)(C(=O)N[C@@H](CCC(N)=O)C(=O)N[C@@H](CC(N)=O)C(N)=O)NC(=O)[C@H](CC(C)C)NC(=O)[C@H](CC(C)C)NC(=O)[C@@H](CCCNC(=N)N)NC(=O)[C@H](Cc2c[nH]c3ccccc23)NC(=O)[C@H](CC(C)C)NC(=O)[C@H](CC(N)=O)NC1=O)[C@H](C)O`, the Potency result in assay [1], in assay [2], in assay [3], in assay [4], in [5] and in assay [6] was “inactive” each time. Besides, the Potency entry in assay [7], in assay [8] and in assay [9] was “inactive” in each case.
For `COc1ccc2ccc(=O)oc2c1CC=C(C)C`, the Potency entry in assay [1], in assay [2], in [3], in assay [4] and in assay [9] was “inactive” each time. Besides, the Potency in assay [5] is 9.35 µM (active); in assay [8], 18.7 µM (active).
`CCC(=O)OCC(=O)[C@@]1(OC(=O)CC)[C@@H](C)C[C@@H]2[C@H]3CCC4=CC(=O)C=C[C@]4(C)[C@@]3(F)[C@@H](O)C[C@@]21C`: the Potency result in [1], in assay [3], in assay [6] and in assay [7] was “inactive” throughout. The Potency was 1.18 µM (active) in assay [10], 1.87 µM (active) in assay [11], 0.0372 µM (active) in [5] and 0.187 µM (active) in [8].
For the compound `CN(C)c1nc(Cc2ccc(NC(=O)c3ccc(C(F)(F)F)cc3)cc2)nc(N(C)C)c1CC(=O)O`, the Potency entry in assay [1], in [2], in assay [12], in [4], in [11] and in assay [5] was “inactive” throughout. Further, the Potency entry in assay [6], in assay [7] and in [9] was “inactive” throughout.
As for `CN(C)c1ccc(-c2nc3ncc(Cl)c(N4CCN(CC(=O)Nc5nccs5)CC4)c3[nH]2)cc1`, the Potency entry in assay [1], in [2], in assay [3], in assay [10] and in assay [7] was “inactive” throughout. Besides, the Potency is 14.8 µM (active) in assay [4] and 2.35 µM (active) in assay [6].
Take `CNC(=O)c1cc(COc2nnc(Nc3ccc(Cl)cc3)c3ccoc23)ccn1`: the Potency entry in assay [1], in assay [2], in [3] and in assay [9] was “inactive” in each case. For the same compound, the Potency in [10] was 23.5 µM (active); in assay [4] it was 20.9 µM (active); in [5], 23.5 µM (active); in assay [6], 23.5 µM (active); in [8] it was 18.7 µM (active).
For `COc1ccc(Cn2ccc3ccc(C(=O)NO)cc32)cc1`, the Potency entry in assay [1], in assay [3], in assay [4] and in [8] was “inactive” in each case. In addition, the Potency in [11] was 14.8 µM (active); in assay [5], 5.9 µM (active); in assay [6], 8.33 µM (active); in [9], 21.5 µM (active).
Regarding `CC(C)CN(C[C@H](O)[C@H](Cc1ccccc1)NC(=O)O[C@H]1CCOC1)S(=O)(=O)c1ccc(N)cc1`, the Potency entry in [1], in assay [2], in assay [12], in [3], in assay [6] and in [7] was “inactive” throughout. The Potency in assay [11] was 11.8 µM (active).
Regarding `CNC(=O)c1cc(Oc2ccc(NC(=O)Nc3ccc(Cl)c(C(F)(F)F)c3)c(F)c2)ccn1`, the Potency is 18.4 µM (active) in assay [1]; “inactive and 16.4 µM (active)” in assay [2]; 5.9 µM (active) in assay [10]; 8.33 µM (active) in [4]; 18.7 µM (active) in [11]; 2.96 µM (active) in assay [5]. The Potency in [13] was 21.7 µM (active); in assay [6], 5.26 µM (active); in assay [7], 23.5 µM (active); in assay [8] it was 16.6 µM (active).
